Assay [1] in a line: qHTS assay to identify small molecule agonists of the RXR signaling pathway - cell viability counter screen (AID 1159529). Further: nearly all actives have a fitted effect of over 50% in size. Further: potency means the concentration at half of the fitted maximal effect. A digest of the protocol: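 Luminescence from CellTiter-Glo (30 min, RT) measured viability in the same wells as the beta-lactamase reporter readout. Cells: GeneBLAzer RXR-alpha HEK 293T, 2% charcoal-stripped FBS. Compound exposure 16 hr, 37 C.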
A short description of assay [2]: qHTS assay to identify small molecule antagonists of the retinoid acid receptor (RAR) signaling pathway - cell viability counter screen (AID 1159551). Further: nearly all actives have a fitted effect of over 35% in size. Further: potency means the concentration at half of the fitted maximal effect. A digest of the protocol: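 Seed C3RL4 cells; next day add compound, then retinol to 1 uM final; incubate 6 h at 37 C; add CellTiter-Glo; read luminescence after 30 min at RT.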
Assay [3] is described as follows: qHTS assay to identify small molecule agonists of the constitutive androstane receptor (CAR) signaling pathway - cell viability counter screen (AID 1224836). Further: nearly all actives have a fitted effect of over 45% in size. Further: potency means the concentration at half of the fitted maximal effect. The gist of the method: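 Viability read-out: CellTiter-Fluor fluorescence after 23 h compound exposure at 37 C/5% CO2 in double-stable HepG2-CYP2B6-hCAR cells, with PK11195 present at 0.75 uM final; compounds tested in 15-point titration.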

Assay [4] in a line: qHTS assay to identify small molecule antagonists of the constitutive androstane receptor (CAR) signaling pathway - cell viability counter screen (AID 1224837). Further: nearly all actives have a fitted effect of over 45% in size. Further: potency means the concentration at half of the fitted maximal effect. A digest of the protocol:
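Using CellTiter-Fluor, viability is scored in HepG2 cells stably carrying hCAR and a 2.2kb CYP2B6 reporter after 23 hr compound exposure across 15 concentrations, with CITCO present at 50 nM.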

Assay [5] in a line: qHTS assay to identify small molecule antagonists of the estrogen related receptor signaling pathway with the pleiotropic PPARgamma coactivator (PGC) from Tox21 10K library - cell viability counter screen (AID 1224840; active means well fitted cell-killing curve with a large enough effect in the repeat runs, not every such curve was filed as active; further: nearly all actives have a fitted effect of over 40% in size; further: potency means the concentration at half of the fitted maximal effect). A digest of the protocol:
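Here the PGC/ERR cells serve as a cytotoxicity control: they are exposed to compounds for 17.5 hours at 37 C, and live-cell signal is quantified using CellTiter-Fluor fluorescence.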

A short description of assay [6]: qHTS assay to identify small molecule antagonists of the estrogen related receptor (ERR) signaling pathway from Tox21 library - cell viability counter screen (AID 1224834). Further: nearly all actives have a fitted effect of over 30% in size. Further: potency means the concentration at half of the fitted maximal effect. A digest of the protocol: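 CellTiter-Fluor fluorescence measured; ERR cells; 17.5 h compound incubation at 37 C; 30 min reagent step.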
The target of assay [7] is Luciferin 4-monooxygenase (Photinus pyralis) (UniProt P08659). In words: qHTS assay to identify small molecule inhibitors of firefly luciferase (AID 1224835). Further: nearly all actives have a fitted effect of over 25% in size. Further: potency means the concentration at half of the fitted maximal effect. A digest of the protocol:
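Quantitative HTS format; KM concentrations of both substrates. Purified P. pyralis FLuc activity quantified from luminescence images.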

Assay [8] concerns the target Nuclear receptor subfamily 1 group I member 3 (Homo sapiens) (UniProt Q14994). In words: qHTS assay to identify small molecule antagonists of the constitutive androstane receptor (CAR) signaling pathway (AID 1224838).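 Further: HepG2 cells stably expressing hCAR with CYP2B6 luciferase reporter stimulated by CITCO; nearly all actives have a fitted effect of over 40% in size.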 Further: potency means the concentration at half of the fitted maximal effect. A digest of the protocol: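 Reporter luminescence was quantified after 24 h exposure of hCAR/CYP2B6-2.2kb double-stable HepG2 cells to compounds at 15 concentrations in the presence of 50 nM CITCO final.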

Assay [9] shares this target. Kind of assay: qHTS assay to identify small molecule agonists of the constitutive androstane receptor (CAR) signaling pathway (AID 1224839). Further: nearly all actives have a fitted effect of over 15% in size. Further: potency means the concentration at half of the fitted maximal effect. A digest of the protocol:
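Luminescence read-out (ONE-Glo, 30 min, room temperature) from double-stable HepG2-CYP2B6-hCAR cells exposed 24 h to 15-point compound series in presence of 0.75 uM PK11195 final.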

Assay [10] addresses Thyrotropin receptor (Homo sapiens) (UniProt P16473). In words: qHTS assay to identify small molecule agonists of the thyroid stimulating hormone receptor (TSHR) signaling pathway (AID 1224843; calls by dose curve; further: nearly all actives have a fitted effect of over 45% in size). A digest of the protocol:
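TSHR-expressing HEK293 cells (800 per well) were exposed to compounds for 30 min at room temperature. cAMP was then detected by HTRF competition with cAMP-d2 and anti-cAMP cryptate, read after 1 h at room temperature. Fifteen concentrations, triplicate.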

Assay [11] is described as follows: qHTS assay to identify small molecule antagonists of the estrogen related receptor signaling pathway with the pleiotropic PPARgamma coactivator (PGC) from Tox21 10K library (AID 1224841; call rule not given here; further: actives are mostly falling curves and most rising ones were filed inactive; nearly all actives have a fitted effect of over 50% in size; further: potency means the concentration at half of the fitted maximal effect). A digest of the protocol:
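Each well held 2,000 PGC/ERR cells, pre-incubated six hours (37 C, 5% CO2). Test substances in DMSO were added by pin tool and left for 18 h at 37 C before luciferase detection by One-Glo.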

Assay [12] in a line: qHTS assay to identify small molecule antagonists of the estrogen related receptor (ERR) signaling pathway - cell viability counter screen (AID 1224818). Further: series mostly up to about 46 µM. A digest of the protocol: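 In the same ERR cell assay, compound-treated wells (17.5 h, 37 C) were multiplexed with a fluorogenic viability reagent, CellTiter-Fluor, read after 30 min to flag cytotoxic substances.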
Assay [13] is described as follows: qHTS assay to identify small molecule antagonists of the estrogen related receptor signaling pathway with the pleiotropic PPARgamma coactivator (PGC) cell viability counter screen (AID 1224822; further: series mostly up to about 46 µM). A digest of the protocol:
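Compounds in DMSO, with positive and negative controls, were applied to PGC/ERR cells (2,000/well) and left 17.5 h at 37 C before CellTiter-Fluor detection.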

A short description of assay [14]: qHTS assay to identify small molecule antagonists of the retinoic acid receptor (RAR) signaling pathway (AID 1159552; further: potency means the concentration at half of the fitted maximal effect; nearly all actives have a fitted effect of over 50% in size). A digest of the protocol: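 Luminescence from a RARE luciferase reporter in C3RL4 cells served as read-out. Cells received compounds together with 1 uM final retinol and incubated 6 hr at 37 C before detection reagent was added for 30 min at room temperature.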

“And” between values parts separate entries of the source, which are not always exact repeats. Equal values may be shown once. Records with an inconclusive call do not appear. The source holds several records for some structures; these can differ, active in one and inactive in another. The source made the active and inactive calls. Unless noted, the call rests on the fitted dose curve; in most records, active means well fitted curve in the direction sought with a large enough effect in the repeat runs; inconclusive means weak or mixed curves; inactive means no such curve, though single readings can be large; an effect the other way counts as inactive or inconclusive.

Chain of Luciferin 4-monooxygenase (Photinus pyralis) (P08659 whole entry, looked up): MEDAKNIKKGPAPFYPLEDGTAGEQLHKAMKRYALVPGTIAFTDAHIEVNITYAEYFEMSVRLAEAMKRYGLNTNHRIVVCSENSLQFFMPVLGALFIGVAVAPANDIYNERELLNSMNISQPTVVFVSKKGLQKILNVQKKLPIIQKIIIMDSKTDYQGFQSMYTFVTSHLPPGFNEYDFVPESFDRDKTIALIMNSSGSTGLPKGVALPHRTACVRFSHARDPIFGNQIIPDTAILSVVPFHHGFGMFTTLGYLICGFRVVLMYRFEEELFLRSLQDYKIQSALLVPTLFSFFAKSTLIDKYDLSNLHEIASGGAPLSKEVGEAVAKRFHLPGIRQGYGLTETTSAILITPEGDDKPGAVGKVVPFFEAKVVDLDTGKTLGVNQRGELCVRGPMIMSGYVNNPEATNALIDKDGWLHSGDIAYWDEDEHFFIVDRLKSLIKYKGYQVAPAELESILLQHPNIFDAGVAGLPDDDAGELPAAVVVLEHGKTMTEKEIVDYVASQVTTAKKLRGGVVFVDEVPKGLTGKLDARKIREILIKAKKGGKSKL
Chain of Thyrotropin receptor (Homo sapiens) (P16473 whole entry, looked up): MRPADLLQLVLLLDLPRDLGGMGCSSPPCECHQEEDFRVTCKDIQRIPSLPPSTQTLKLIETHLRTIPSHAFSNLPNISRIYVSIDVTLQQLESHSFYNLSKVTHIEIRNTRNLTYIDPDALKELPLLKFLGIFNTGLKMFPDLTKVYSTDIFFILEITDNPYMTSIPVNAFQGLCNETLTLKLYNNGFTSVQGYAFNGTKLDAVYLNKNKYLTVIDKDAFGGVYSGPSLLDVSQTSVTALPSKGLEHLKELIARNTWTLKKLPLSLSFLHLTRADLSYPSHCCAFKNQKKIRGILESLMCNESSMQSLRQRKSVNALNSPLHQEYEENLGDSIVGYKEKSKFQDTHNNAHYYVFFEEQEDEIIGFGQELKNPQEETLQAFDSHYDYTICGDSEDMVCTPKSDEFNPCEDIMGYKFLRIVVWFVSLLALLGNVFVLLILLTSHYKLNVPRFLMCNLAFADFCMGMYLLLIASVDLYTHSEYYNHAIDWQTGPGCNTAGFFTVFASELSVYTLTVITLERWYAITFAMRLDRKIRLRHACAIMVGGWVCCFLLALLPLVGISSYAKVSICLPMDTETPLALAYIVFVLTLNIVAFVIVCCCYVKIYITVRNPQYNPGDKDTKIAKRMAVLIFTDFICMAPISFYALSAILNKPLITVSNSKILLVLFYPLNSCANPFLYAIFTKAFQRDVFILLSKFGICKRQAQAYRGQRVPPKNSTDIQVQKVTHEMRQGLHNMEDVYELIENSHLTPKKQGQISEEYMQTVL
Chain of Nuclear receptor subfamily 1 group I member 3 (Homo sapiens) (Q14994 whole entry, looked up): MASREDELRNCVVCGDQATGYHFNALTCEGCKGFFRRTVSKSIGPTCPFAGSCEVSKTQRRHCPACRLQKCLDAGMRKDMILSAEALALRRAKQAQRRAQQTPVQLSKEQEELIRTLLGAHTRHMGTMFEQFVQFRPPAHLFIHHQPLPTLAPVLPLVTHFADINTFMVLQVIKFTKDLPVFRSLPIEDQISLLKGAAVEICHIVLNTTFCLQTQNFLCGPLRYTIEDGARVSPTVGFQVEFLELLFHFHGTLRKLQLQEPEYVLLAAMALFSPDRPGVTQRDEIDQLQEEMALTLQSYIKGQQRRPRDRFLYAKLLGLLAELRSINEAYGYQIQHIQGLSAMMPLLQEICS

Turning to `[Cl-].[Cl-].[Cl-].[Fe+3]`, the Potency result in [1], in assay [2], in [3], in assay [4] and in [5] was “inactive” in each case.

For `CCOP(=O)(O)OCC` (tested in a mixture with another compound), the Potency result in [1] was “inactive and 17.2 µM (active)”; in assay [2], “inactive and 60.6 µM (active)”; in assay [6] it was “inactive and 54 µM (active)”; in [5], “inactive and 60.6 µM (active)”. Further, in assay [7], the Potency entry is “inactive”.

Turning to `CNC(=O)CSP(=S)(OC)OC`, the Potency result in assay [1], in [2], in assay [6], in [3], in [4] and in assay [8] was “inactive” in each case. Also, the Potency entry in assay [9], in [5] and in assay [10] was “inactive” in each case.

For the molecule `CC[n+]1c(-c2ccccc2)c2cc(N)ccc2c2ccc(N)cc21`, the Potency entry in assay [1], in [2], in assay [7] and in assay [9] was “inactive” throughout. The Potency in assay [3] is 48.3 µM (active); in assay [4], 30.5 µM (active); in assay [8], 21.6 µM (active) and 13.3 µM (active); in [5], 24.2 µM (active).

Turning to `CC(C)Nc1ccc(Nc2ccccc2)cc1`, the Potency was 19.4 µM (active) and 21.9 µM (active) in [1]; 27.2 µM (active) and 61.1 µM (active) in assay [6]; 31.6 µM (active) and 35.6 µM (active) in [7]; 54.3 µM (active) in assay [4]; 13.6 µM (active) and 27.3 µM (active) in assay [9]; 43.1 µM (active) in assay [5]. For the same molecule, the Potency in assay [11] was 54.3 µM (active) and inactive. The Potency entry in assay [8] was “inactive”.

`Cc1ccc([N+](=O)[O-])cc1`: the Potency entry in assay [1], in assay [2], in [6], in assay [7], in [3] and in assay [4] was “inactive” throughout. Besides, the Potency entry in [8], in assay [9] and in [5] was “inactive” each time.

On to `C[N+](C)(C)CC(=O)O`, for which the Potency entry in [1], in [2], in assay [13], in assay [7], in [3] and in assay [4] was “inactive” in each case. Also, the Potency entry in assay [5] is “inactive”. Besides, the result in assay [12] was inactive.

As to `CNC(=S)S`, the Potency entry in [1], in assay [2], in assay [6], in assay [7], in [3] and in [4] was “inactive” throughout. For the same molecule, the Potency result in [8], in [9] and in [5] was “inactive” throughout.

`Cl`: the Potency result in assay [1], in [2], in [3], in assay [4] and in assay [5] was “inactive” each time.

Regarding `CCOP(=S)(OCC)SCSC(C)(C)C`, the Potency result in [1], in [2], in assay [6], in assay [7], in assay [3] and in assay [4] was “inactive” each time. Moreover, the Potency result in [8], in [9], in assay [5] and in assay [10] was “inactive” in each case.

Consider `O=[N+]([O-])c1ccc(Cl)c([N+](=O)[O-])c1`, for which the Potency in assay [1] is 24.9 µM (active) and 24.5 µM (active); in [14] it was 13.9 µM (active) and 12.2 µM (active); in assay [3], 19.6 µM (active) and 24.3 µM (active); in assay [4], 22 µM (active) and 17.2 µM (active); in [8] it was 19.6 µM (active) and 15.4 µM (active); in [5], 49.3 µM (active) and 27.3 µM (active). The Potency entry in [7] and in [9] was “inactive” throughout.

Values taken from PubChem BioAssay (Tox21).
